Test results as given in PubChem BioAssay (NCI).
The panel holds about 83,000 compounds, 20% with a hit somewhere; the sample as a whole holds those more often.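 Percent growth is the endpoint: 0 to 100 indicates growth inhibition (40 means 60% inhibition), 0 means no net growth, and negative values indicate cell death.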 Values without a mark were called inactive. Activity calls are given as the source filed them. The calls were made as follows: active = growth percent below 10; inactive = the rest.

tested on: HL-60(TB) leukemia; assay: NCI-60 one-dose screen, 48 h (100 = growth as untreated, 0 = no growth, -100 = all killed); details: 10 µM unless noted

For [Cl-].[Rh+3].c1ccc(-c2ccnc3c2ccc2c(-c4ccccc4)ccnc23)cc1.c1ccc(-c2ccnc3c2ccc2c(-c4ccccc4)ccnc23)cc1.c1ccc(-c2ccnc3c2ccc2c(-c4ccccc4)ccnc23)cc1, which growth is on record?
Its growth is 99.9%.

With Brc1ccc(Cn2nnnc2-c2ccn(-c3ccccc3)n2)cc1 as the molecule, how does the growth read?
Its growth is 69.1%.

CCN(C)S(=O)(=O)Nc1cccc(Nc2ncnc3cc(NC(=O)CCl)ccc23)c1Cl was tested. Which growth did it give?
The growth was 4.38% (active).

For O=S(=O)(O)c1cnccn1, which growth is on record?
The growth was 95.3%.

COC1=CC(=O)C(OC)=C(OC)C1=O was tested. Which growth did it give?
Its growth is 61.4%.

c1ccc(-c2ccc(-c3nc4ccccc4[nH]3)cc2)cc1 was tested. Which growth did it give?
Its growth is 66.7%.

How did the growth turn out when CC1=CC[C@@H]2CC[C@]3(C)[C@H](CC[C@@H]4[C@@]5(C)CCCNC(C)(C)[C@@H]5CC[C@]43C)[C@H]2[C@@H]1C was run?
Its growth is 21.7%.

With COc1ccc(C2=C(Br)C(=O)c3nc(C)ccc3C2=O)cc1 as the molecule, how does the growth read?
Its growth is 66.2%.

For N#Cc1c(NC(=O)c2ccccc2I)sc2c1CCCC2, which growth is on record?
The growth was 12.6%.

How did the growth turn out when O=C1NC(=O)c2cc([N+](=O)[O-])cc3cccc1c23 was run?
The growth was 135%.

How did the growth turn out when O=C1c2ccccc2OC=C(c2ccccc2)N1CCCCNc1ccc(S(=O)(=O)Nc2ncccn2)cc1 was run?
Its growth is 73.1%.

How did the growth turn out when CCN(CC)CCOc1ccc2c(-c3ccccc3)c(-c3ccc(OC)cc3)c(=O)oc2c1 was run?
Its growth is 48.8%.

For COc1ccc2c(c1)c(-c1ccc(-c3cn(C)c4ccc(OC)cc34)o1)cn2C, which growth is on record?
Its growth is -23% (active).

How did the growth turn out when Cc1cc(Cl)ccc1Nc1nc(C(F)(F)F)ccc1C(=O)N/N=C/c1ccc([N+](=O)[O-])cc1 was run?
Its growth is -24.1% (active).
